# Results as given in PubChem BioAssay AID2685 (National Center for Advancing Translational Sciences (NCATS), 2010).
# Among all 320,000 compounds or so, about 2,100 (0.66%) were called active. About 53% were inconclusive and are not listed. Calls come from the whole dose curve; as a rule, active = well fitted inhibition curve with a large enough effect in the signal ratio, with a control signal flat (not every such curve was filed as active); inconclusive = small, poorly fitted or top-dose-only effect, or effect the other way, or a change in a side signal; inactive = flat fitted curve, though single readings scatter; the % refers to the signal ratio. Shown is part of a subset that was picked to be rich in actives.
# Experiment: qHTS Assay for Lipid Storage Modulators in Drosophila S3 Cells;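 for cell number change: cells counted by Cell Tracker Red CMTPX staining in the red channel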; for lipid storage change, negative = inhibition: % is set by controls: 0 for no effect and ±100 for the full control effect
# Details: BODIPY lipid droplet fluorescence, 18-24 h, cells fed with added oleic acid; cell number change: measured here: cell count max response; series mostly up to 46.1 µM
# Outline: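 Laser-scanning cytometry quantifies lipid droplet accumulation (500–530 nm total intensity; droplet/cell object ratio) in oleic acid-fed (400 uM added) Drosophila S3 cells treated with a concentration series. 20 uM Triacsin C defined 100% inhibition.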
# Potency is the fitted concentration of half-maximal effect.
SMILES,Potency,cell number change [%],"lipid storage change, negative = inhibition"
CC[N+]1=C(C)C(C)(C)c2cc(C)ccc21,0.231 µM (active),-16.1,–
CN1CCN(C(c2cccnc2)c2ccc3cccnc3c2O)CC1 (stereo not drawn),inactive,8.11,–
O=C(COC(=O)C1CCC(=O)N1)Nc1ccc(Cl)cc1Cl (stereo not drawn),inactive,-17,–
C=CCn1c(CCNC(=O)c2cccs2)nnc1SCC(=O)c1cccc([N+](=O)[O-])c1,inactive,21.8,–
COc1ccccc1Nc1nnc(SCC(=O)NC2CC2)s1,inactive,-14.3,–
O=C(OCC#CCSc1nnc(-c2ccccc2)o1)c1cccs1,inactive,-0.992,–
CCN(CC)C(=O)c1sc2nc(-c3cccs3)cc(-c3ccc(Cl)cc3)c2c1N,20.6 µM (active),23.2,–
c1ccc(-c2csc3ncnc(N4CCOCC4)c23)cc1,inactive,-6.12,–
Nn1c(SCC(=O)Nc2ccc3c(c2)OCO3)nnc1-c1cccc(Cl)c1,inactive,0.909,–
O=C(Nc1ccc(OC(F)F)cc1)c1ncc(Cl)c(Cl)c1Cl,inactive,21.1,–
O=C(c1c(F)cccc1F)N(C1CCCCC1)C1CCCCC1,inactive,-23,–
CCCCc1cc(=O)oc2c(C)c(OCC(=O)NCCN3CCOCC3)ccc12,8.2 µM (active),-17,–
Cc1ccc(/C=C/S(=O)(=O)NCCC(=O)NCc2ccc(F)cc2)cc1,13 µM (active),-6.87,–
CC(C)(C)c1ccc(C(=O)NCC(=O)N2CCCCCC2)cc1,inactive,5.65,–
N=c1c(C(=O)NCCN2CCOCC2)cc2c(=O)n3ccccc3nc2n1CCCN1CCOCC1,7.31 µM (active),8.12,–
CCc1ccc(-n2c(C)cc(/C=N/NC(=O)OC)c2C)cc1,inactive,-6.79,–
Cc1ccccc1C(=O)NCCn1cc(SCC(=O)NCC2CCCO2)c2ccccc21 (stereo not drawn),inactive,4.31,–
Cc1ccc(S(=O)(=O)Nc2c(O)c3ccccc3oc2=O)cc1C,inactive,6.35,–
CC1CCN(C(=O)CN(Cc2ccc(F)cc2)S(C)(=O)=O)CC1,inactive,-15.4,–
COc1cc(C2CC(=O)Oc3c(C(CCN4CCN(c5ccccc5)CC4)c4ccc(N(C)C)cc4)c(OC)cc(OC)c32)cc(OC)c1OC (stereo not drawn),inactive,-0.692,–
COc1ccccc1CN1CC(C(=O)NCc2cc(C(C)C)no2)CCC1=O (stereo not drawn),inactive,1.05,–
CCOC(=O)c1nnn(-c2nonc2N)c1CSc1nnc(N)s1,inactive,–,–
Cc1ccc(C(=O)CCC(=O)OCC(=O)N(CC(C)C)c2c(N)n(Cc3ccccc3)c(=O)[nH]c2=O)cc1,inactive,20.5,–
CCc1ccc2oc(-c3ccc(NC(C)=O)cc3)nc2c1,11.6 µM (active),–,–

SMILES,Potency,cell number change [%],"lipid storage change, negative = inhibition"
CC(C)NC(=O)c1ccccc1NC(=O)CS(=O)(=O)Cc1ccccc1,inactive,14.5,–
CC(=O)Cc1cc(=O)c2c(C)cc(O)c(C3OC(CO)C(O)C(O)C3O)c2o1 (stereo not drawn),inactive,-1.27,–
Cc1ccc(-n2ncc3c(=O)[nH]c(SCC(=O)N4CCCc5ccccc54)nc32)cc1,inactive,–,–
Cc1ccsc1CNC12CC3CC(CC(C3)C1)C2,inactive,10.4,–
COc1ccccc1NC(=S)NC1CCCCC1,inactive,22.1,–
COc1ccc(/C=C/c2c(-c3ccc(OC)cc3)oc3cccnc23)cc1,inactive,-16.2,–
CCn1c(CNC(=O)COc2c(C)cccc2C)nnc1SCC(=O)Nc1nccs1,inactive,-11,–
O=[N+]([O-])c1ccccc1N/N=C/c1ccccc1,inactive,-10.2,–
COc1ccc(C(=O)N/C(=C\c2cn(C)c3ccccc23)C(=O)N2CCN(C)CC2)cc1OC,inactive,0.763,–
C=CCOc1ccc(C(=O)Nc2ccccc2C(=O)NCc2cccnc2)cc1,3.26 µM (active),18.4,–
CN1C(=O)/C(=C/c2cccc(Cl)c2)Sc2ccc(C(=O)N3CCOCC3)cc21,inactive,–,–
Cc1ccc(S(=O)(=O)c2c(C)cc(C)[nH]c2=O)c(C)c1,inactive,17.9,–
COc1cccc(C(=O)Nc2nc3ccccc3[nH]2)c1,inactive,17.8,–
CCOCCCNC(c1ccccc1)c1ccncc1 (stereo not drawn),inactive,7.02,–
CCOc1ccc(N(CC(=O)N2CCCCCC2)S(C)(=O)=O)cc1,inactive,–,–
O=C1C=CC(=O)N1Cc1ccccc1,4.11 µM (active),-23.7,–
CCn1cc(C(=O)OCC(=O)OC2CC(C)CCC2C(C)C)c(=O)c2ccc(C)nc21 (stereo not drawn),inactive,–,–
CCc1c(C)sc(NC(=S)N2CCN(C(=O)C3CCCO3)CC2)c1C(=O)OC (stereo not drawn),inactive,–,–
COc1ccc(C(=O)Nc2ccccc2N2CCN(C(=O)c3ccccc3)CC2)cc1Br,14.6 µM (active),-6.04,–
NNC(=O)/C(=C\c1ccc(Br)cc1)NC(=O)c1cccs1,inactive,2.9,–
CNC(=O)Cn1c(C)cc(=O)c2cccc(C)c21,inactive,13.3,–
COc1ccc(OCCC(=O)OCC(=O)Nc2ccc(S(=O)(=O)N3CCOCC3)cc2)cc1,inactive,-18.9,–
CCCOc1ccc(S(=O)(=O)NNC(=O)c2cc3ccccc3o2)cc1,inactive,-21.5,–
CCCCn1c(CN2CCN(c3ccc(F)cc3)CC2)nc2c1c(=O)n(C)c(=O)n2C,inactive,2.55,–

SMILES,Potency,cell number change [%],"lipid storage change, negative = inhibition"
O=C(O)c1cc(-c2ccccc2)n[nH]1,inactive,-6.51,–
S=C(c1cn(Cc2ccccc2)c2ccccc12)N1CCOCC1,inactive,4.05,–
O=C(Nc1ccc(N2CCCC2)c(Cl)c1)c1ccco1,inactive,-15.9,–
CC(C)(C)C(=O)COC(=O)c1cc(S(=O)(=O)N2CCCCC2)ccc1N1CCOCC1,–,-8.75,-21.4% [at 0.0737 µM] (inactive)
CCc1nn(CCCC(=O)N2CCC(C)CC2)c(=O)c2cc3occc3n12,4.11 µM (active),–,–
CCC(C)NCCOCCSc1ccc(Cl)cc1 (stereo not drawn),inactive,14.1,–
CCOC(=O)c1c(C)nc2ccccc2c1C,inactive,–,–
O=C(CCN1CCN(CCO)CC1)Nc1ccc(F)c(F)c1,6.51 µM (active),1.67,–
O=C(c1ccc(NC(=O)C2(c3ccccc3)CCOCC2)cc1)N1CCOCC1,23.1 µM (active),-1.58,–
COc1ccc(NC(=O)c2ccc3c(=O)n(CC4CCCO4)c(=S)[nH]c3c2)c(OC)c1 (stereo not drawn),inactive,0.833,–
CC(C)C(NS(=O)(=O)c1ccc2c3c(cccc13)C(=O)N2)C(=O)O (stereo not drawn),inactive,15.8,–
COc1ccc(/C=C2\SC(=S)N(CCCC(=O)N3CCN(C)CC3)C2=O)cc1,inactive,-9.52,–
O=C(Cc1cccc(NC(=O)C2CCN(C(=O)CCc3ccccc3)CC2)c1)Nc1cccc(C(=O)N2CCCC2)c1,inactive,-25.9,–
CCN(CC)CCCNC(=O)c1cn(CC)c2cc(N3CCN(C(=O)c4ccco4)CC3)c(F)cc2c1=O,inactive,3.82,–
Cc1cccc(Oc2ncnc(N)c2[N+](=O)[O-])c1C,inactive,1.6,–
CCC(C(=O)NC1CCCC1)N(Cc1ccccc1Cl)C(=O)c1snc(C(N)=O)c1N (stereo not drawn),0.58 µM (active),-3.04,–
Cc1cccc(N2CCN(C(=O)c3ccc(CNc4c(N5CCC(C)CC5)c(=O)c4=O)cc3)CC2)c1C,inactive,1.91,–
CCOC(=O)COc1ccc2c(c1)c(C(C)=O)c(C)n2-c1ccc(OC)cc1,inactive,–,–
COc1ccccc1C1(CC(=O)O)CCOC(C(C)C)C1 (stereo not drawn),inactive,-4.59,–
COc1ccccc1CCC(=O)N1CCC(n2nccc2NC(=O)CC(C)C)CC1,inactive,-2.79,–
O=C1/C(=C/c2ccccc2)SC(=S)N1C1CCS(=O)(=O)C1 (stereo not drawn),inactive,7.35,–
O=C(C1=C(O)C(=O)N(CC2CCCO2)C1c1ccccc1Cl)c1ccco1 (stereo not drawn),6.51 µM (active),-3.95,–
CC(SCc1ccccc1)C(=O)Nc1ccccc1-c1ccccc1 (stereo not drawn),inactive,8.62,–
CNC(=O)N(C1=NCCCCC1)c1ccc(Br)cc1,inactive,-6.67,–

SMILES,Potency,cell number change [%],"lipid storage change, negative = inhibition"
COc1cc([N+](=O)[O-])ccc1N1C(=O)C2C3C=CC(C4CC34)C2C1=O (stereo not drawn),inactive,-23.6,–
CCn1c(=Nc2ccc(N3CCOCC3)cc2)ccc2ccccc21,9.2 µM (active),-184,–
Cc1cc(Cn2nc(C(=O)NCc3cccc(Br)c3)cc2-c2ccccc2)on1,13 µM (active),16.4,–
CCCCN1C(=O)C2NN=C(C(=O)OC)C2C1=O (stereo not drawn),inactive,1.06,–
O=c1oc(-c2ccccc2Br)nc2ccccc12,inactive,-5.52,–
O=C(NCCOC(=O)C1COc2ccccc2O1)C1COc2ccccc2O1 (stereo not drawn),inactive,–,–
O=C(O)CCC(=O)Nc1ccc(N=Nc2ccccc2)cc1,inactive,-12.6,–
Cc1c(N)cccc1N,inactive,16.6,–
CCN=C1SC(CC(=O)NC(C)c2ccccc2)C(=O)N1CC (stereo not drawn),inactive,8.53,–
O=C(Nc1ccccc1N1CCCCC1)c1ccc(Cl)cc1,inactive,12,–
CS(=O)(=O)N1CCC(C(=O)Nc2ccc(Cl)c(C(F)(F)F)c2)CC1,inactive,-15.8,–
Cc1cc(C)c(OCC(=O)Nc2nc(-c3ccccn3)cs2)c(C)c1,inactive,1.77,–
O=C(Cc1ccccc1)NNC1CC(=O)N(c2ccccc2)C1=O (stereo not drawn),inactive,0.451,–
C=CCn1c(CCNC(=O)c2ccc(Cl)c(Cl)c2)nnc1SCCOc1ccc(OC)cc1,inactive,-3.68,–
O=C(CN1C(=O)NC2(CCCC2)C1=O)Nc1ccccc1F,inactive,-18,–
CCOc1ccc(S(=O)(=O)N2CCC(C(=O)NCC3CCCO3)CC2)cc1Cl (stereo not drawn),inactive,20.5,–
COC(=O)c1cc(OC)c(OC)c(OC)c1NC(=O)c1ccc(S(=O)(=O)N(C)C)cc1,inactive,-4.59,–
CC(=O)CCC(=O)NC1CCCc2c1cnn2-c1ccc(C(C)(C)C)cc1 (stereo not drawn),10.3 µM (active),-14.2,–
CCOCCc1nnc(NC(=O)CCS(=O)(=O)c2ccccc2)s1,inactive,-12,–
COc1ccc(-n2ncc(C(C)NS(=O)(=O)c3cc(F)ccc3C)c2C)cc1 (stereo not drawn),9.2 µM (active),-20.2,–
CC1CC1C(=O)Nc1nc(-c2ccccn2)cs1 (stereo not drawn),inactive,–,–
CCCSc1ccc(-c2nn(-c3ccccc3)cc2/C=C(/C#N)C(=O)N2CCOCC2)cc1,inactive,-5,–
COCC1CCN(C(=O)c2ccc(OC)c(OC3CCN(C(C)C)CC3)c2)CC1,inactive,13.3,–
